Measurements: PubChem BioAssay (NCI)
Compounds without any hit were thinned out: in the full panel of roughly 83,000, 20% have a hit.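 Step 1: grow cells in 96-well plates. Step 2: add test compound at a single concentration. Step 3: incubate 48 h. Step 4: record percent growth.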 Values without a mark were called inactive. Active and inactive are the calls of the source. The calls were made as follows: active = growth percent below 10; inactive = the rest.

Key:
Experiment in all cases: NCI-60 one-dose screen, 48 h (100 = growth as untreated, 0 = no growth, -100 = all killed)
Details in all cases: 10 µM
NCI-H23 lung = tested on: NCI-H23 lung
NCI-H226 lung = tested on: NCI-H226 lung
HOP-62 NSCLC = tested on: HOP-62 NSCLC
NCI-H460 lung = tested on: NCI-H460 lung
HOP-92 NSCLC = tested on: HOP-92 NSCLC
NCI-H522 lung = tested on: NCI-H522 lung
A549/ATCC NSCLC = tested on: A549/ATCC NSCLC
786-0 renal = tested on: 786-0 renal
COLO 205 colon = tested on: COLO 205 colon
DU-145 prostate = tested on: DU-145 prostate
K-562 leukemia = tested on: K-562 leukemia
MALME-3M melanoma = tested on: MALME-3M melanoma
MDA-MB-231 breast = tested on: MDA-MB-231 breast
RXF 393 renal = tested on: RXF 393 renal
SF-268 CNS = tested on: SF-268 CNS
SF-295 CNS = tested on: SF-295 CNS
SF-539 CNS = tested on: SF-539 CNS
UACC-257 melanoma = tested on: UACC-257 melanoma
M14 melanoma = tested on: M14 melanoma

Row | SMILES | growth (NCI-H23 lung) | growth (NCI-H226 lung) | growth (HOP-62 NSCLC) | growth (NCI-H460 lung) | growth (HOP-92 NSCLC) | growth (NCI-H522 lung) | growth (A549/ATCC NSCLC) | growth (786-0 renal) | growth (COLO 205 colon) | growth (DU-145 prostate) | growth (K-562 leukemia) | growth (MALME-3M melanoma) | growth (MDA-MB-231 breast) | growth (RXF 393 renal) | growth (SF-268 CNS) | growth (SF-295 CNS) | growth (SF-539 CNS) | growth (UACC-257 melanoma) | growth (M14 melanoma)
1 | CC(C)N(CCOc1cccc(-c2nc3sccn3c2-c2ccnc(S(C)(=O)=O)n2)c1)C(C)C | 96.1% | 67.5% | 103% | 94.7% | 43.5% | 82% | 104% | 97.3% | 97.6% | 89.8% | 69.1% | 91.3% | 57.8% | 65.3% | 92.5% | 103% | 91.9% | 104% | 
2 | O=C(N/N=C/c1ccc(Cl)cc1)c1ccc(Cc2n[nH]c(=O)c3cccnc23)cc1 | 90.6% | 96.1% | 97.3% | 109% | 95.2% | 89% | 103% | 101% | 104% | 112% | 106% | 93.2% | 102% | 91.2% | 98.6% | 101% | 89.7% | 97.1% | 
3 | CN(C)CCOc1cccc(-c2nc3sccn3c2-c2ccnc(S(C)(=O)=O)n2)c1 | 100% | 92.3% | 79% | 94.9% | 53.7% | 103% | 97.9% | 95.9% | 106% | 93% | 101% | 101% | 80.2% | 104% | 101% | 100% | 86.6% | 106% | 105%
4 | CCOS(=O)(=O)c1c(C(C)C)cc(C(C)C)cc1C(C)C | 98.4% | 99.5% | 98.9% | 103% | 99.1% | 100% | 102% | 105% | 104% | 103% | 92.8% | 89.6% | 99.5% | 108% | 100% | 98.9% | 99.4% | 105% | 92.8%
5 | Nc1ccc(/C=N/Nc2ccnc3c(O)cccc23)c2cccnc12 | 74.6% | 84% | 64.4% | 25.9% | 88.1% | 41.3% | 42.6% | 50.7% | 104% | 37.4% | 0.593% (active) | 101% | 0.678% (active) | 55.8% | 43.5% | 84.8% | 67.7% | 105% | 53.8%
6 | COc1cc(-c2nn(-c3cccc(NC(=O)CCN4CCN(c5ccccc5)CC4)c3)cc2-c2ccncc2)ccc1Cl | 24.5% | 47.6% | 34.2% | 6.87% (active) | 4.23% (active) | 10.1% | 15.9% | 2.45% (active) | -36.9% (active) | 30.8% | 11.3% | 38% | 7.1% (active) | -0.267% (active) | 30% | 13.4% | 30.2% | 29.1% | 10.8%
7 | CC(C)(C)OC(=O)CN1CCc2c(sc3ncnc(N/N=C/c4cccc5ccccc45)c23)C1 | 40.6% | 53.1% | 45.5% | 20.9% | 54.9% | 32.8% | 43.7% | 44.1% | 18.4% | 66.4% | 6.22% (active) | 72.2% | 39.9% | 55.9% | 60.2% | 51.5% | 24.3% | 38.8% | 
8 | CCNCC(=O)Nc1ccc(C(=O)OCC)cc1 | 99.9% | 109% | 90.5% | 99.5% | 113% | 88.7% | 103% | 89.6% | 108% | 104% | 96.6% | 110% | 119% | 124% | 93.6% | 102% | 100% | 96.7% | 102%
9 | CC(=O)[C@H]1CC[C@]2(C)[C@@H]1CC[C@@H]1[C@@]3(C)CC(CCC#N)(CCC#N)C(=O)C(C)(C)[C@@H]3CC[C@]12C | 86.7% | 94.6% | 99.3% | 101% | 105% | 94.1% | 103% | 101% | 106% | 108% | 110% | 105% | 105% | 90.6% | 98.9% | 98.2% | 101% | 107% | 95.9%
10 | Nc1nccc(OCCO)n1 | 99.8% | 96.1% | 94% | 108% | 113% | 90.7% | 97.4% | 102% | 110% | 104% | 99.3% | 108% | 108% | 117% | 101% | 97.5% | 101% | 97.6% | 102%
11 | O=C(O)c1cc([N+](=O)[O-])ccc1Oc1ccccc1 | 101% | 98.6% | 101% | 105% | 65.8% | 97.1% | 99.7% | 104% | 104% | 104% | 116% | 81.3% | 97.3% | 107% | 97.3% | 101% | 94.6% | 96.8% | 106%
12 | COc1ccc(/C=C2\CCCC3=C2NC(N)=NC3c2ccc(OC)c(OC)c2)cc1OC (stereo not given) | 49.3% | 34.1% | 57% | 64.6% | 75% | 16.7% | 58.8% | 94.3% | 46% | 76.7% | 56% | 52.5% | 74% | 20.9% | 63.8% | 70.7% | 85.2% | 46.2% | 57.3%
13 | CCN(CC)CCNc1ccc(C)c2sc3cc(Cl)ccc3c(=O)c12 | 55% | 75.2% | 66.9% | 1.44% (active) | 22% | 42.7% | 31.1% | 43.3% | -67.3% (active) | 43.5% | -51% (active) | -26.4% (active) | -15.9% (active) | 12.9% | 47% | 70% | 66.3% | -28.2% (active) | -64.9% (active)
14 | COc1cc(NC(=O)Nc2cnc(Nc3ccc(N4CCOCC4)cc3)nc2Oc2cccc(OC)c2)cc(OC)c1 | 61.3% | 7.06% (active) | 32.1% | 23.9% | 4.67% (active) | 27.5% | 23.4% | -25.6% (active) | 46.2% | 36.9% | 55.4% | 8.57% (active) | 16.9% | -32.5% (active) | 50% | 34.6% | -68.4% (active) | 48% | 45.2%
15 | S=c1cnc2ccccc2[nH]1 | 98.4% | 107% | 93.3% | 96.3% | 79.4% | 95.5% | 93.5% | 98.9% | 95% | 103% | 99.8% | 84.6% | 111% | 114% | 95.7% | 103% | -10.4% (active) | 99.1% | 89%
16 | CC(C)C[C@H](NC(=O)Cn1cccc(CNC(=O)c2ccccc2)c1=O)B(O)O | 23.7% | -66% (active) | 5.64% (active) | 27.8% | -11.3% (active) | -9.79% (active) | 43.9% | 29.5% | 30.6% | 43.1% | 11.6% | -35.3% (active) | -2.81% (active) | -19% (active) | -19.5% (active) | 1.43% (active) | -16.6% (active) | -9.26% (active) | 12.2%
17 | CN(C)CCCOc1ccccc1NC1=C(Cl)C(=O)C(Nc2ccccc2OCCCN(C)C)=C(Cl)C1=O | -48.5% (active) | -81% (active) | -96.9% (active) | -20.6% (active) | -57.1% (active) | -67.2% (active) | -55.6% (active) | -95.4% (active) | -64.9% (active) | -97.2% (active) | -25.3% (active) | -77.6% (active) | -71.9% (active) | -98.2% (active) | -88.1% (active) | -58.8% (active) | -96.6% (active) | -92.9% (active) | -68.8% (active)
